Several values for one entry are separate records, joined by “and”; a condition that tells them apart may be missing. Identical values can stand only once. Where a structure was tested more than once in an assay, its records may differ in their call. Activity calls are given as the source filed them. The calls were made as follows: active = hit-call score of the fitted dose curve at least 0.9, where 1 is the maximum; inactive = score below 0.9.
Assay: BSK_SAg_SRB: Viability Assessment in the BioMAP Diversity Plus: SAg Assay (AID 2283096);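 also: hits may be either gain or loss of signal compared with DMSO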
Conditions: primary human HUVEC with PBMC
Method: BSK_SAg is a cell-based, multiplexed-readout assay that uses umbilical vein endothelium and peripheral blood mononuclear cells, a human vascular primary cell co-culture, with measurements taken at 24 hours after chemical dosing in a 96-well plate.BSK_SAg_SRB is an assay component measured in the BSK_SAg assay. It measures protein content, a form of viability reporter, as detected with absorbance signals by Sulforhodamine staining technology.Data from the assay component BSK_SAg_SRB was analyzed into 1 assay endpoint. This assay endpoint, BSK_SAg_SRB, was analyzed with bidirectional fitting relative to DMSO as the negative control and baseline of activity. Using a type of viability reporter, gain or loss-of-signal activity can be used to understand changes in the signaling. Furthermore, this assay endpoint can be referred to as a primary readout, because this assay has produced multiple assay endpoints where this one serves a signaling function. To generalize the intended target to other relatable targets, this assay endpoint is annotated to the cell morphology intended target family, where the subfamily is cell conformation.
The levels of cell surface (or secreted, indicated by the prefix "s") biomarker endpoints were measured by ELISA. Overt cytotoxicity to cells in confluent adherent cultures (all systems other than the BT system) was assessed by measuring total protein levels using sulforhodamine B (SRB) staining in parallel cultures at the time of biomarker measurements, indicated as SRB endpoints. For proliferation assays for adherent cell types, individual cell types are cultured at sub-confluence and relative cell numbers quantified by SRB staining at time points optimized for each system (48 h: 3C and CASM3C systems; 72 h: BT and HDF3CGF systems; 96 h: SAg system). SRB was performed by staining cells with 0.1% SRB after fixation with 10% TCA and reading wells at 560 nm.Viability and proliferation of PBMC (T cells) was quantified by Alamar Blue reduction for the SAg and BT systems. For PBMC viability (referred to as PBMC Cytotoxicity within the assay endpoint names), cells were plated (75,000/well in a 96-well plate) and then chemical samples added for 1 h before addition of activators, SEB and TSST-1 (20 ng/mL final concentration each). Cells were incubated for 90 h. Then, Alamar Blue (20 uL/well) (Invitrogen, Cat DAL1100) was added for 6 h, and the plates were read with a fluorescence microplate reader at 546/580 nm (excitation/emission). For PBMC proliferation, cells were plated and activated as above but incubated for only 16 h prior to addition of Alamar Blue. Plates were read after 6 h.

**Q.** With Nc1ccc([N+](=O)[O-])cc1O as the compound, how does the outcome read?
**A.** inactive

**Q.** With OCC(F)(F)C(F)(F)C(F)(F)C(F)F as the compound, how does the outcome read?
**A.** inactive

**Q.** Which outcome does the source give for FC(F)(F)C(F)(F)CNCC(F)(F)C(F)(F)F here?
**A.** inactive

**Q.** Which outcome does the source give for CCCCOCCOCCOC(=O)CCCCC(=O)OCCOCCOCCCC here?
**A.** inactive

**Q.** For FC(F)(I)C(F)(F)C(F)(F)C(F)(F)I, which outcome is on record?
**A.** inactive

**Q.** With O=C(O)C(F)(F)C(F)(F)C(F)(F)C(F)(F)F as the compound, how does the outcome read?
**A.** inactive

**Q.** Which outcome does the source give for O=S(=O)(OCCOC(F)(F)F)C(F)(F)F here?
**A.** inactive

**Q.** With O=C(O)C(F)(F)C(F)(F)OC(F)(F)F as the compound, how does the outcome read?
**A.** inactive

**Q.** For FC(F)(F)C(F)(F)C(F)(F)C(F)(F)C(F)(F)C(F)(F)CCS, which outcome is on record?
**A.** inactive

**Q.** With CO[Si](OC)(c1ccccc1)c1ccccc1 as the compound, how does the outcome read?
**A.** inactive

**Q.** Which outcome does the source give for OCC(F)(F)C(F)(F)C(F)(F)C(F)(F)C(F)(F)C(F)F here?
**A.** inactive

**Q.** For O=C(O)C(F)(F)C(F)(F)C(F)(F)C(F)(F)C(F)(F)C(F)(F)C(F)(F)C(F)(F)C(F)(F)C(F)F, which AC50 is on record?
**A.** 47.3 µM (active) and 45.8 µM (active)

**Q.** For O=C(O)C(F)(F)C(F)(F)C(F)(F)C(F)(F)C(F)(F)C(F)(F)C(F)(F)C(F)(F)C(F)(F)C(F)(F)C(F)(F)C(F)(F)F, which outcome is on record?
**A.** inactive

**Q.** For O=C(O)C=C(C(F)(F)F)C(F)(F)F, which outcome is on record?
**A.** inactive

**Q.** Which outcome does the source give for FC(F)(F)C(F)(F)C(F)(F)C(F)(F)C(F)(F)C(F)(F)C(F)(F)Br here?
**A.** inactive

**Q.** For O=S(=O)(O)C(F)(F)C(F)(F)C(F)(F)C(F)(F)C(F)(F)C(F)(F)C(F)(F)F, which outcome is on record?
**A.** inactive

**Q.** For CCCCNc1ccccc1, which outcome is on record?
**A.** inactive

**Q.** Which outcome does the source give for CS(C)(=O)=O here?
**A.** inactive

**Q.** Which outcome does the source give for OCC(F)(F)C(F)(F)C(F)(F)F here?
**A.** inactive

**Q.** Which outcome does the source give for CCN(CC)c1ccc2c(C)cc(=O)oc2c1 here?
**A.** inactive

**Q.** Which outcome does the source give for CC(CCl)OP(=O)(OC(C)CCl)OC(C)CCl (stereo not given) here?
**A.** inactive

**Q.** Which outcome does the source give for CCc1c(Br)c(Br)c(Br)c(Br)c1Br here?
**A.** inactive

**Q.** Which outcome does the source give for O=C(O)C(F)(OC(F)(F)C(F)(OC(F)(F)C(F)(OC(F)(F)C(F)(F)C(F)(F)F)C(F)(F)F)C(F)(F)F)C(F)(F)F (stereo not given) here?
**A.** inactive

**Q.** With FC(F)(F)C(F)(F)C(F)(F)CI as the compound, how does the outcome read?
**A.** inactive

**Q.** Which outcome does the source give for O=C(CC(=O)C(F)(F)C(F)(F)F)C(F)(F)F here?
**A.** inactive

**Q.** For O=C(O)C(F)(F)C(F)(F)F, which outcome is on record?
**A.** inactive

**Q.** For CCc1ccc(C(c2ccc(CC)cc2)C(Cl)Cl)cc1, which AC50 is on record?
**A.** 29.1 µM (active)

**Q.** Which outcome does the source give for C=CC/C=C/C/C=C/C/C=C/C here?
**A.** inactive

**Q.** Which outcome does the source give for CCCCCCCOC(=O)c1ccccc1C(=O)OCCCCCCC here?
**A.** inactive

**Q.** With OCC(F)(F)C(F)(F)C(F)(F)C(F)(F)C(F)(F)C(F)(F)F as the compound, how does the outcome read?
**A.** inactive

**Q.** Which outcome does the source give for OCCCC(F)(F)C(F)(F)C(F)(F)F here?
**A.** inactive

**Q.** Which outcome does the source give for CCCCCCCCC(F)(F)C(F)(F)C(F)(F)C(F)(F)C(F)(F)C(F)(F)F here?
**A.** inactive

**Q.** With O=P(O)(O)OCCC(F)(F)C(F)(F)C(F)(F)C(F)(F)C(F)(F)C(F)(F)F as the compound, how does the outcome read?
**A.** inactive

**Q.** Which outcome does the source give for C=CC(F)(F)C(F)(F)C(F)(F)C(F)(F)C(F)(F)C(F)(F)C(F)(F)C(F)(F)C=C here?
**A.** inactive

**Q.** With O=C(O)C(F)(F)C(F)(F)C(F)(F)C(F)(F)C(F)(F)C(F)(F)C(F)(F)C(F)(F)C(F)(F)C(F)(F)C(F)(F)C(F)(F)C(F)(F)F as the compound, how does the outcome read?
**A.** inactive

**Q.** With N=C(N)C(F)(F)C(F)(F)C(F)(F)C(F)(F)C(F)(F)C(F)(F)C(F)(F)F as the compound, how does the AC50 read?
**A.** 53 µM (active)

**Q.** And the outcome?
**A.** inactive

**Q.** Which outcome does the source give for COC(=O)CCC(F)(F)C(F)(F)C(F)(F)C(F)(F)F here?
**A.** inactive

**Q.** For FC(F)(F)C(F)(F)C(F)(F)C(F)(F)C(F)(F)C(F)(F)C(F)(F)C(F)(F)F, which outcome is on record?
**A.** inactive

**Q.** For FC(F)(F)C(F)(F)C(F)(F)N(C(F)(F)C(F)(F)C(F)(F)F)C(F)(F)C(F)(F)C(F)(F)F, which outcome is on record?
**A.** inactive

From PubChem BioAssay (EPA / NIEHS)
